This note sets out measurements from article PMC7862700, “An all-to-all approach to the identification of sequence-specific readers for epigenetic DNA modifications on cytosine”.

Holding throughout (test): DAPPL (digital affinity profiling via proximity ligation, sequencing); 10 mM Tris-HCl pH 7.5, 50 mM NaCl, 1 mM DTT, 4% glycerol, room temperature, 30 min; GST-TFs on glutathione beads, 16-mer random dsDNA library, 0.1% formaldehyde crosslink after washing; high values mean tight binding
Common to all, as to details: protein: recombinant; tags: N-terminal GST; dsDNA, one strand shown

One test deals with T1, FLI1 (Homo sapiens, UniProt Q01543 1-452).
T1 sequence: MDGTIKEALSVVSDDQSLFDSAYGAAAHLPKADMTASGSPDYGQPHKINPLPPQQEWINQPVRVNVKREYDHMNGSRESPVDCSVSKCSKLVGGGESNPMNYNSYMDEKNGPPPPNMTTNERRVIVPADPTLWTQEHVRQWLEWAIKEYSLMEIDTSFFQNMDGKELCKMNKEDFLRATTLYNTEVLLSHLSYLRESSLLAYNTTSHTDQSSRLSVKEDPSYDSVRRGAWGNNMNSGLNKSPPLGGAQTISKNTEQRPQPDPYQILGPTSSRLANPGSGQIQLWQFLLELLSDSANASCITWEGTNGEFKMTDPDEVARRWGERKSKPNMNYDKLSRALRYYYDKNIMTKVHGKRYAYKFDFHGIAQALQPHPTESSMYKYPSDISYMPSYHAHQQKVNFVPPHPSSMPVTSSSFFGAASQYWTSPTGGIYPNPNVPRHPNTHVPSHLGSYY
In a few lines:
(§1)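 Pools of DNA-barcoded human transcription factors, expressed in yeast as GST fusions on glutathione beads and combined with a tag-only sample, were incubated with 200 nmole of a 16-mer random double-stranded DNA library. Incubation took 30 min at room temperature in Tris/NaCl/DTT/glycerol buffer and was followed by washing, 0.1% formaldehyde crosslinking, proximity ligation (BsaI/T4 ligase, 1 h, 37 °C), PCR amplification and sequencing on an Illumina NextSeq500. Binding signal is the ratio of a hexamer's read frequency for a factor to its frequency for the tag-only sample.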

The next test deals with T2, ELK1 (Homo sapiens, UniProt P19419 1-428).
T2 sequence: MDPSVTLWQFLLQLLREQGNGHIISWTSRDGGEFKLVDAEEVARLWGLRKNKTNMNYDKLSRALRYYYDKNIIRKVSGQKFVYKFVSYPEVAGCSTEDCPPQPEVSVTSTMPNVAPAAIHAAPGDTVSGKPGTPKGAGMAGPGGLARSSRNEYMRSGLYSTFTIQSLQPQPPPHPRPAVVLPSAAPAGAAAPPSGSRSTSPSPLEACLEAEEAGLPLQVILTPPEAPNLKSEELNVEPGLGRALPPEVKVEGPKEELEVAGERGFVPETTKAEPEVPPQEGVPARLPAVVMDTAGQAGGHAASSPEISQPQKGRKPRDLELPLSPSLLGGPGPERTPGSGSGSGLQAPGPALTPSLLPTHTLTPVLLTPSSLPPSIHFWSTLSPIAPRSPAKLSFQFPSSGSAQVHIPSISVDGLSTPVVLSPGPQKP
In a few lines:
as §1

The target in a further test is T3, GABPA (Homo sapiens, UniProt Q06546 1-454).
T3 sequence: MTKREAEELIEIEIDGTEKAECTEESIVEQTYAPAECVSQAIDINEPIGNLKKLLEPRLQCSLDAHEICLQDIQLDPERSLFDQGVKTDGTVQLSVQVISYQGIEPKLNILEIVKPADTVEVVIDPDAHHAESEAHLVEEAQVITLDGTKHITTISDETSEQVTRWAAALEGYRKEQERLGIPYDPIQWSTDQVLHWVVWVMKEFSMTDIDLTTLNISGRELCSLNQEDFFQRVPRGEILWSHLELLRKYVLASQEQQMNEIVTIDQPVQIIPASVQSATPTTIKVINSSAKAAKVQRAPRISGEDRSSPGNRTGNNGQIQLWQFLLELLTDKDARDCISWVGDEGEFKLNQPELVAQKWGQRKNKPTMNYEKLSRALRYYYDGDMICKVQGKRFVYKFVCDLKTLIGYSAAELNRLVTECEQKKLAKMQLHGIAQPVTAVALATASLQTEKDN
In outline:
as §1

In a further test the target is T4, ERG (Homo sapiens, UniProt P11308 1-479).
T4 sequence: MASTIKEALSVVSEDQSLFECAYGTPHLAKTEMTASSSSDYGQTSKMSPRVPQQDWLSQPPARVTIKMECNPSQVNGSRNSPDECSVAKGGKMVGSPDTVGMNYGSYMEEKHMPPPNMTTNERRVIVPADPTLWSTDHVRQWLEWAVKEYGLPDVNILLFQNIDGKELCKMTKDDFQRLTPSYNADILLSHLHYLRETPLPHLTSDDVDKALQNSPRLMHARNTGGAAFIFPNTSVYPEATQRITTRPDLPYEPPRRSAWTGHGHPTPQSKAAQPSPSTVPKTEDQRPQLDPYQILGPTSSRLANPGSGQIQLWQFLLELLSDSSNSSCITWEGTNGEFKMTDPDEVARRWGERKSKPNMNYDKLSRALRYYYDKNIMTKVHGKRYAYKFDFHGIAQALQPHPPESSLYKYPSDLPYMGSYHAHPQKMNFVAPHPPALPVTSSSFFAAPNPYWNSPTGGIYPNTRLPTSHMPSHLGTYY
In outline:
as §1

A further test has as its target ELF1 (Homo sapiens, UniProt P32519 1-619). In outline: as §1
For a further test, the target named is T5, EHF (Homo sapiens, UniProt Q9NZC4 1-300).
T5 sequence: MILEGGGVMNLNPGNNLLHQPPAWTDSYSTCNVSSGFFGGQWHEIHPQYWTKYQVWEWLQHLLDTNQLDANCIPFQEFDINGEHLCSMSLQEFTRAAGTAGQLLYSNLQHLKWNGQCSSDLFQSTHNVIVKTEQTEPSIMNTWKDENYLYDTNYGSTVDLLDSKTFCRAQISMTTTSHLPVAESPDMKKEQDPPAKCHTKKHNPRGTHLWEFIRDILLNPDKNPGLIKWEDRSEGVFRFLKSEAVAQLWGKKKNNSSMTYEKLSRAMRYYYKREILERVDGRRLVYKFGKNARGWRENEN
In outline: as §1

The next test deals with SPI1 (Homo sapiens, UniProt P17947 1-270). In a few lines: as §1
The target in the next test is SPIB (Homo sapiens, UniProt Q01892 1-262). In a few lines:
as §1

The target of a further test is ETV5 (Homo sapiens, UniProt P41161 1-510). In a few lines: as §1
Chain of ETV5 (P41161 whole entry): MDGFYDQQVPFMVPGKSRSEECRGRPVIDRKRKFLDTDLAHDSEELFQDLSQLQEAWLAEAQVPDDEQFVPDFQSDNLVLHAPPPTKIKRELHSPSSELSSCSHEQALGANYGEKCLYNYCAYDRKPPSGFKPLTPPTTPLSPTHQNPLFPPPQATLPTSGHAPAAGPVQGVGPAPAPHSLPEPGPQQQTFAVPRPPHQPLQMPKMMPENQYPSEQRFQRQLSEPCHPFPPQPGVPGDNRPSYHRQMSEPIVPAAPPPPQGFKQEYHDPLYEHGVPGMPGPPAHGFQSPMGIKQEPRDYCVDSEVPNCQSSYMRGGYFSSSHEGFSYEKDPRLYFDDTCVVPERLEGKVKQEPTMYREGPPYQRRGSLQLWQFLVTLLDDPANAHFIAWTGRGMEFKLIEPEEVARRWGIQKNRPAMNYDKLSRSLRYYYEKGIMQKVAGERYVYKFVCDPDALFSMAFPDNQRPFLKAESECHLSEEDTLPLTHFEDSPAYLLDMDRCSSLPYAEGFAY
Another test concerns the target T6, SPIC (Homo sapiens, UniProt Q8N5J4 1-248).
T6 sequence: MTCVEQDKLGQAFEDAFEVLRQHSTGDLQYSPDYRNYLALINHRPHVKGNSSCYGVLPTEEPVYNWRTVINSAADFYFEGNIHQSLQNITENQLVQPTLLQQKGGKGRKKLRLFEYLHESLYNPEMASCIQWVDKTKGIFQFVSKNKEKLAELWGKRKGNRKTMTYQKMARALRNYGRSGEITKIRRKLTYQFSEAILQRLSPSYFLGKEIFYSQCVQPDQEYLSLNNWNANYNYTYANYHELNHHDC
In outline:
as §1

A further test concerns the target ELF4 (Homo sapiens, UniProt Q99607 1-663). In outline: as §1
The target of a further test is ETV1 (Homo sapiens, UniProt P50549 1-477). In a few lines: as §1
Chain of ETV1 (P50549 whole entry): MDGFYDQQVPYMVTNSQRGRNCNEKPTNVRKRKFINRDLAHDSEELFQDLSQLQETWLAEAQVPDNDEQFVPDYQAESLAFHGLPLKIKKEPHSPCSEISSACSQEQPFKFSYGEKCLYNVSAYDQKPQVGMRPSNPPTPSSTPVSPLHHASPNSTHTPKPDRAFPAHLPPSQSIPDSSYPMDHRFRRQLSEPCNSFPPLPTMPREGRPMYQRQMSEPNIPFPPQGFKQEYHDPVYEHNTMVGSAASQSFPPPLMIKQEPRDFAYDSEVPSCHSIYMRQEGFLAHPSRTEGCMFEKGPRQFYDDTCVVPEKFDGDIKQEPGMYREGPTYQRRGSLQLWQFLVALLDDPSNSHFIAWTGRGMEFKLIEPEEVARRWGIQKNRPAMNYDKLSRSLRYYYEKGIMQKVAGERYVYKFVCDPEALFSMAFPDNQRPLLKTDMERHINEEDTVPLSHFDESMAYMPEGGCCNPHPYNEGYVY
The target in a further test is T7, ETS2 (Homo sapiens, UniProt P15036 1-469).
T7 sequence: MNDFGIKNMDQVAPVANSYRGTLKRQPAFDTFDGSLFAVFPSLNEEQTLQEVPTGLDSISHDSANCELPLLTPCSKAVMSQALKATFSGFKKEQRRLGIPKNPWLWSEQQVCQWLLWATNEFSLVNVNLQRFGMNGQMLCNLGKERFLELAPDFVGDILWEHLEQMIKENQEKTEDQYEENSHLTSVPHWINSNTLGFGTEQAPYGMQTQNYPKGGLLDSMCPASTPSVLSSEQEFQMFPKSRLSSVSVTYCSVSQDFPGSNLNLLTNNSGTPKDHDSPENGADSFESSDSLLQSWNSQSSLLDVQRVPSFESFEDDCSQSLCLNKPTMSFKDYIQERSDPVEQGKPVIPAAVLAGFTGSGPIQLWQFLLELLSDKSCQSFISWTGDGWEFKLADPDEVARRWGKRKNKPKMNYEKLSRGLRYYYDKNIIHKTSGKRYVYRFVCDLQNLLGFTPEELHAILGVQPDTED
In a few lines:
as §1

For a further test, the target named is T8, ELF5 (Homo sapiens, UniProt Q9UKW6-2 1-255).
T8 sequence: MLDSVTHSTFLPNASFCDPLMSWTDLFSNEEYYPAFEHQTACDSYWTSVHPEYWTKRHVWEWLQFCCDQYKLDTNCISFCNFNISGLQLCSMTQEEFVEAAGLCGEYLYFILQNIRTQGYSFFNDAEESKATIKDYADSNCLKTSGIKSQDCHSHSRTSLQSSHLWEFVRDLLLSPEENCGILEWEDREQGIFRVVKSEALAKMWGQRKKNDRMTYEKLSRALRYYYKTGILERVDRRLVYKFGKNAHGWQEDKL
In outline:
as §1

In the next test the target is T9, ETV3 (Homo sapiens, UniProt P41162-2 1-143).
T9 sequence: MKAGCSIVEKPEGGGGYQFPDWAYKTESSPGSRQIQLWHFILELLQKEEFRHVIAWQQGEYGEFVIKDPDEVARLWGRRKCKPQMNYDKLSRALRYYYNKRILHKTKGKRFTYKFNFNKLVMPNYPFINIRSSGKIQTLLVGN
In a few lines: as §1

The next test deals with T10, FEV (Homo sapiens, UniProt Q99581 1-238).
T10 sequence: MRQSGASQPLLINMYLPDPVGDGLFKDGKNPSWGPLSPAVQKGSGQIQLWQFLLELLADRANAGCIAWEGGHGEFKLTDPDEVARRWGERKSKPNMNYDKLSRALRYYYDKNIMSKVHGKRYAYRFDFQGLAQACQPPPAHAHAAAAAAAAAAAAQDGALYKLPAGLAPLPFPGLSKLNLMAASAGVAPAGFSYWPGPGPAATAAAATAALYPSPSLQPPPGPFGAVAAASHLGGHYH
In outline:
as §1

A further test has as its target T11, ERF (Homo sapiens, UniProt P50548 1-548).
T11 sequence: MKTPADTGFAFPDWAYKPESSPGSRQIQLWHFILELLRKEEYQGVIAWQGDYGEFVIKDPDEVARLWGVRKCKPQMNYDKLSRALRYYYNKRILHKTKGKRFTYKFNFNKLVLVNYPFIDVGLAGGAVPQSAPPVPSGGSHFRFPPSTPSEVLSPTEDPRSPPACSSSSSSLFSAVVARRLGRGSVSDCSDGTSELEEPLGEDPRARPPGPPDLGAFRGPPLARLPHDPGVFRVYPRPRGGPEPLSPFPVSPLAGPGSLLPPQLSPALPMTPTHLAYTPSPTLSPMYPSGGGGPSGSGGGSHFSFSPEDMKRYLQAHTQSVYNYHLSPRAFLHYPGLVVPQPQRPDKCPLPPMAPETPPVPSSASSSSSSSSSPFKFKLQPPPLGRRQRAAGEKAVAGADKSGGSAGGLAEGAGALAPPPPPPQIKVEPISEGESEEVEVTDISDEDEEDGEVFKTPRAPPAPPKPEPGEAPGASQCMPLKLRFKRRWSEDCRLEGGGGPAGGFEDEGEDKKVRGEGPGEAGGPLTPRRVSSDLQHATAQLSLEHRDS
In outline:
as §1

Another test has as its target T12, ETV3L (Homo sapiens, UniProt Q6ZN32 1-361).
T12 sequence: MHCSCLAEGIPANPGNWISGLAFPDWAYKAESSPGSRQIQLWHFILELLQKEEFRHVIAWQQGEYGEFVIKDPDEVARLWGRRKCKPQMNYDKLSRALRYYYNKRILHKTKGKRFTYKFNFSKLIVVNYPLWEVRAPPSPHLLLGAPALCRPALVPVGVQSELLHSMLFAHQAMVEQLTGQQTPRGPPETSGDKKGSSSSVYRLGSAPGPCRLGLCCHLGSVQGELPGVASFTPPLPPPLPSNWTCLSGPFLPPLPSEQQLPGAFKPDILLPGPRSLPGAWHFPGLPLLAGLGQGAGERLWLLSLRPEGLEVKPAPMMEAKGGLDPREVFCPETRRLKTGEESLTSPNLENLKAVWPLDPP
In outline: as §1

Chain of ELF4 (Q99607 whole entry): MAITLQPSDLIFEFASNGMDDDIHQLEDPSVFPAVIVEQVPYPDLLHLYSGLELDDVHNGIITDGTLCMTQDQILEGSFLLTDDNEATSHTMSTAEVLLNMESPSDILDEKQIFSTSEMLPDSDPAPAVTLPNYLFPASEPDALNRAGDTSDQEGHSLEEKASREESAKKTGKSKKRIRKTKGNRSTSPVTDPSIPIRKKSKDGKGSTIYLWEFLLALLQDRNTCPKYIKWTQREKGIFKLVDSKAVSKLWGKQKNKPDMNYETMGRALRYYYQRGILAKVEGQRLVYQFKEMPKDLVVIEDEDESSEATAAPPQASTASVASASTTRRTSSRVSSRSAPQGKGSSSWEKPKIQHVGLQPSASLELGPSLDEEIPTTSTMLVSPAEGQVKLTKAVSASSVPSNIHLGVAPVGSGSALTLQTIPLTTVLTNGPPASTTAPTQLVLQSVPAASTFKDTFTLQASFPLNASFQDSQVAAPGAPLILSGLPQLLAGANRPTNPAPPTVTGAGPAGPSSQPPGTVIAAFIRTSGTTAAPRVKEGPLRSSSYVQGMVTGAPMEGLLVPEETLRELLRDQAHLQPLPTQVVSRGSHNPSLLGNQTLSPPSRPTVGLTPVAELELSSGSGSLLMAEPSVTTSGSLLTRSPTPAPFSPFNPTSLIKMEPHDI
Chain of SPIB (Q01892 whole entry): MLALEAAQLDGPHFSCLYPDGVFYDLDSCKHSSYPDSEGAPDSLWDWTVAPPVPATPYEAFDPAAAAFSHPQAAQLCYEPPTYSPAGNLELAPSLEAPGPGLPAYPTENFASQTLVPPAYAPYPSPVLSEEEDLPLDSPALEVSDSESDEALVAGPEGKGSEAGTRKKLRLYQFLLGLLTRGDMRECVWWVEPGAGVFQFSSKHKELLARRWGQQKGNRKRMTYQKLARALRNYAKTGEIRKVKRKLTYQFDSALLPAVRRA
Chain of ELF1 (P32519 whole entry): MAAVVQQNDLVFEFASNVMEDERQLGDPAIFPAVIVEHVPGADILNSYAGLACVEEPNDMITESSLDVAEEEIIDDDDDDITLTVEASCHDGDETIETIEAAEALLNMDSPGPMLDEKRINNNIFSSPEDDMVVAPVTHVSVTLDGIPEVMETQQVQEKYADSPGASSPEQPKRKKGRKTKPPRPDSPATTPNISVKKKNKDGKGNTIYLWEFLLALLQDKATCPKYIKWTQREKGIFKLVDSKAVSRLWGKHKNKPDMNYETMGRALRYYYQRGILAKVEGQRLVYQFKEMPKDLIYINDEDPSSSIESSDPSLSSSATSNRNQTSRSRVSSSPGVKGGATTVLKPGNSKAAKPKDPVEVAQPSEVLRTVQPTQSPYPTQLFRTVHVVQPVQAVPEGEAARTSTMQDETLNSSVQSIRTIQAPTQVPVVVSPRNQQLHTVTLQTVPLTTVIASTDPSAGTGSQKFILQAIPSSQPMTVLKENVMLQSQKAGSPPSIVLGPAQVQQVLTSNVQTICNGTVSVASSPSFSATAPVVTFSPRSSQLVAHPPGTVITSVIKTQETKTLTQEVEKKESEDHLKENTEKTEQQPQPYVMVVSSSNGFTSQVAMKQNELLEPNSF

As for AAGGGT, the binding signal is 1 fold enrichment (6-mer frequency, TF over GST control) with FLI1; 1.01 fold enrichment (6-mer frequency, TF over GST control) with ELK1; 1.01 fold enrichment (6-mer frequency, TF over GST control) in the test with GABPA; 1 fold enrichment (6-mer frequency, TF over GST control) with ERG; 1.01 fold enrichment (6-mer frequency, TF over GST control) with ELF1; 1.01 fold enrichment (6-mer frequency, TF over GST control) in the test with EHF. For the same sequence, the binding signal with SPI1 was 1.05 fold enrichment (6-mer frequency, TF over GST control); in the test with SPIB, 1.04 fold enrichment (6-mer frequency, TF over GST control); with ETV5 it was 1.05 fold enrichment (6-mer frequency, TF over GST control); with SPIC, 1.08 fold enrichment (6-mer frequency, TF over GST control); with ELF4 it was 1.01 fold enrichment (6-mer frequency, TF over GST control); in the test with ETV1, 1.05 fold enrichment (6-mer frequency, TF over GST control). Further, the binding signal with ETS2 is 1.07 fold enrichment (6-mer frequency, TF over GST control); in the test with ELF5, 1.04 fold enrichment (6-mer frequency, TF over GST control); in the test with ETV3, 1.05 fold enrichment (6-mer frequency, TF over GST control).
Take CCGATG: the binding signal is 1.07 fold enrichment (6-mer frequency, TF over GST control) in the test with FLI1; 1.1 fold enrichment (6-mer frequency, TF over GST control) in the test with ELK1; 1.18 fold enrichment (6-mer frequency, TF over GST control) with GABPA; 1.06 fold enrichment (6-mer frequency, TF over GST control) with ERG; 1.03 fold enrichment (6-mer frequency, TF over GST control) with EHF; 1.08 fold enrichment (6-mer frequency, TF over GST control) in the test with SPI1. In addition, the binding signal with SPIB was 1.2 fold enrichment (6-mer frequency, TF over GST control); with FEV, 1.08 fold enrichment (6-mer frequency, TF over GST control); with ETV5, 1.11 fold enrichment (6-mer frequency, TF over GST control); in the test with SPIC, 1.2 fold enrichment (6-mer frequency, TF over GST control); with ELF4, 1.14 fold enrichment (6-mer frequency, TF over GST control); with ETV1, 1.1 fold enrichment (6-mer frequency, TF over GST control). The binding signal with ERF is 1.1 fold enrichment (6-mer frequency, TF over GST control); with ETV3L, 1.1 fold enrichment (6-mer frequency, TF over GST control); with ETV3 it was 1.12 fold enrichment (6-mer frequency, TF over GST control).
